Screens (PubChem BioAssay)
Apoferritin bind: qHTS Assay for Identification of Novel General Anesthetics; apoferritin/1-aminoanthracene competitive binding, fluorescence; Potency, µM (series often up to 77.5 µM), without a hit: at the highest dose activity change, negative = displacement, actives largely listed as inhibitors; Ferritin light chain (Equus caballus), P02791; 0.074% of 350,000 active; further: potency means the concentration at half of the fitted maximal effect; on the % scale 0 is the no-effect control and ±100 the full control effect; nearly all actives have a fitted effect of over 20% in size
Target sequence (P02791 2-175 limits assumed): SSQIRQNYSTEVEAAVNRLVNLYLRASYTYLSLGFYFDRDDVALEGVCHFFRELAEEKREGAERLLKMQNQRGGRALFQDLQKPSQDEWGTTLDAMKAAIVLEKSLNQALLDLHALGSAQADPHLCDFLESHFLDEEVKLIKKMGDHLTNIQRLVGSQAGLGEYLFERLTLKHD
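Concentration-response curves derived by four-parameter Hill fitting of normalized fluorescence, where compounds displaced 1-AMA from 10 uM horse apoferritin following a brief 10 min room-temperature incubation; propofol titration acted as positive control.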
Mm-Cpn inhibitor: Inhibitors of TCP-1 ring complex (TRiC) of Methanococcus maripaludis (MmCpn): qHTS; Chaperonin Mm-Cpn (Methanococcus maripaludis); purified Mm-Cpn ATPase, ADP Transcreener TR-FRET; Potency, µM (top dose mostly 76.9 µM), for inactives: top-dose activity, negative = inhibition, actives largely listed as inhibitors; 0.031% of 330,000 active; further: potency means the concentration at half of the fitted maximal effect; on the % scale 0 is the no-effect control and ±100 the full control effect; nearly all actives have a fitted effect of over 80% in size
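Purified archaeal chaperonin (25 nM final) was preincubated with compound for 10 min at 37°C, then ATP (10 uM final) was added for 30 min at 37°C in Tris pH 7.4/KCl/MgCl2/DTT buffer. ADP was quantified by HTRF Transcreener TR-FRET.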
CCT modulator: High-Throughput Screening for Modulators of Cytosolic Chaperonin Activity; purified chaperonin ATPase assay, HTRF ADP detection, 30 min; activity change, % (test concentration not listed), hits read low; 0.3% of 360,000 active; AID 651819, 2012; in the data active means activity change below about -30%; further: on the % scale 0 is the no-effect control and ±100 the full control effect
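Nucleotide hydrolysis assay: TRiC at 20–40 nM final (set by batch activity) with 10 uM ATP, 30 min at 37 °C, in presence of 76 uM compound. Detection by competitive ADP HTRF, 30 min ambient.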
A-T KAP1 phos: qHTS Assay for Identifying a Potential Treatment of Ataxia-Telangiectasia; 0.19% of 320,000 active; Potency, µM (titrated, usually from 57.5 µM), without a hit: top-dose activation, most hits filed as activators; F2112 A-T fibroblasts, KAP-1 phosphorylation AlphaLISA; neocarzinostatin DNA damage 30 min before lysis; further: potency means the concentration at half of the fitted maximal effect; % of control where 0% means no effect; nearly all actives have a fitted effect of over 45% in size
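ATM-like activity read as KAP-1 phosphorylation via AlphaLISA donor/acceptor antibody pairs after lysis and 6 hr at 25C. Cells were ATM-null patient fibroblasts (F2112, hTERT), dosed 60 min, then exposed to the DSB inducer NCS for 30 min.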
The depositor's hits bear a star; [ ] = remark or other dose. Sampled rows, rich in hits. Any-hit rate of the full collection: about 0.47%. Unless noted, the call rests on the fitted dose curve; in most records, active means well fitted curve in the direction sought with a large enough effect; inconclusive means small, poorly fitted or top-dose-only effect, or another doubt; inactive means no such curve, though single readings can be large; an effect the other way counts as inactive or inconclusive.

`COCCNC(=O)/C(C#N)=C/c1cccs1` gave Apoferritin bind -7%, Mm-Cpn inhibitor 2%, CCT modulator 0 and A-T KAP1 phos -2%.
`COc1ccc(NC(=O)c2cc3c(=O)n(C)c4ccccc4c3n2C)cc1OC` gave Apoferritin bind 161%, Mm-Cpn inhibitor 2%, CCT modulator -32* and A-T KAP1 phos -3%.
`Cc1ccc2c(c1)cc(C(=O)Nc1ccc(F)cc1F)n2C` gave Apoferritin bind 8%.
`Cn1c(=S)[nH]c2scc(-c3cccs3)c2c1=O` gave Apoferritin bind -5%, Mm-Cpn inhibitor inconclusive, CCT modulator -36* and A-T KAP1 phos 2%.
`COCCCn1c(=N)c(C(=O)NC2CCCCC2)cc2c(=O)n3cc(C)ccc3nc21` gave Apoferritin bind 60%.
For COc1cccc(-c2noc(-c3cc(C(C)C)[nH]n3)n2)c1OC the results were Apoferritin bind -2%.
`CCCCCCc1cc2cc(S(=O)(=O)c3ccc(Cl)cc3)c(=O)oc2cc1O` gave Apoferritin bind -8%, Mm-Cpn inhibitor 0%, CCT modulator -1 and A-T KAP1 phos inconclusive.
Screening CC(C)c1ccc2oc(=O)cc(CN3CCCCC3)c2c1 returned Apoferritin bind -15%, Mm-Cpn inhibitor 0%, CCT modulator 1 and A-T KAP1 phos 35µM*.
Screening CC(C)c1ccc(N(CC(=O)N2CCN(Cc3ccccc3)CC2)S(C)(=O)=O)cc1 returned Apoferritin bind -10%, Mm-Cpn inhibitor -2%, CCT modulator -95* and A-T KAP1 phos -4%.
For Cc1ccc(NC(=O)C(=Cc2ccc(C(=O)O)cc2)C(=O)Nc2ccc(C)cc2C)c(C)c1 the results were Apoferritin bind -5%, Mm-Cpn inhibitor -11%, CCT modulator 0 and A-T KAP1 phos 20µM*.
For C[C@H](CO)N1C[C@H](C)[C@@H](CN(C)C(=O)Nc2ccc(C(F)(F)F)cc2)Oc2c(cccc2N(C)C)C1=O the results were Mm-Cpn inhibitor 4µM*, CCT modulator -3 and A-T KAP1 phos 0%.
Screening COc1ccc(NC(=S)N2CCN(C(=O)c3ccco3)CC2)cc1 returned Apoferritin bind -5%, Mm-Cpn inhibitor -2%, CCT modulator -2 and A-T KAP1 phos -4%.
Screening O=C(Nc1ccnn1C1CCN(CC2CC=CCC2)CC1)c1ccccc1 (stereo unspecified) returned Apoferritin bind -15%, Mm-Cpn inhibitor -2%, CCT modulator -54* and A-T KAP1 phos 0%.
Cc1nc(NCCc2ccc(F)cc2)c2nnn(Cc3ccccc3)c2n1 was read as Apoferritin bind -15%, Mm-Cpn inhibitor 0%, CCT modulator -1 and A-T KAP1 phos 2%.
Screening O=S(=O)(c1ccc(N2CCC(c3ccc(Cl)cc3)=N2)cc1)N(CCO)CCO returned Apoferritin bind inactive, Mm-Cpn inhibitor -18%, CCT modulator -3 and A-T KAP1 phos 32µM*.
For CCN1C/C(=C\c2cccc([N+](=O)[O-])c2)C(=O)/C(=C/c2cccc([N+](=O)[O-])c2)C1 the results were Apoferritin bind -20%, Mm-Cpn inhibitor 0%, CCT modulator 1 and A-T KAP1 phos 22µM*.
Screening Clc1cccc(N2CCN(CCCN3CCN(c4ccccc4)CC3)CC2)c1 returned CCT modulator 1.
For O=S(=O)(Nc1cc2nc3ccccc3nc2n1Cc1ccccc1)c1ccc(Cl)cc1 the results were Apoferritin bind -11%, Mm-Cpn inhibitor -30%, CCT modulator -2 and A-T KAP1 phos 25µM*.
O=C(CCNS(=O)(=O)c1ccc(Br)cc1)N1CCCCCCC1 was read as Mm-Cpn inhibitor -1%, CCT modulator 1 and A-T KAP1 phos -6%.
Screening CCOc1ccc(C2C(C(=O)OC)=CN(CCOC)C=C2C(=O)OC)cc1 returned Apoferritin bind 322%, Mm-Cpn inhibitor -3%, CCT modulator -1 and A-T KAP1 phos 28µM*.
For NS(=O)(=O)c1ccc(CNC(=O)c2ccc(Cl)c(S(=O)(=O)NCc3ccccc3)c2)cc1 the results were Mm-Cpn inhibitor -2%, CCT modulator 1 and A-T KAP1 phos 0%.
